The record followed here is PubChem BioAssay (NCATS).

Assay [1] addresses Lysosomal acid glucosylceramidase (Homo sapiens) (UniProt P04062). Description: Glucocerebrosidase-p2 (AID 348; in the data active = potency below about 10 µM; also: potency is read from the fitted curve at half-maximal effect). Conditions: purified GBA, blue fluorogenic substrate, 40 min. The gist of the method:
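Compounds titrated from 0.6 nM upwards against 0.2 nM enzyme in pH 5.9 citric acid/KH2PO4, taurocholate, tween-20; blue fluorogenic substrate 80 uM, 40 min room temperature, stopped and read Ex 365/Em 440 for AC50.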

Assay [2] is described as follows: AP1 Signaling Pathway (AID 357). Also: % is scaled to controls: 0 for no effect and ±100 for the full control effect. Conditions: ME-180 AP-1-bla reporter, EGF-induced, beta-lactamase ratio, 5 h; at 7.69 µM (top of the series) unless noted. The procedure, abridged: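 Read-out was the 460nm/530nm emission ratio (excitation 405nm) after CCF4 loading for 2.5 hours at room temperature. Cells carried an AP-1-driven beta-lactamase reporter, were stimulated with EC50 EGF plus compound for 5 hours, and AC50 values came from titrations.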

A short description of assay [3]: Stat Signaling Pathway (AID 446).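 Also: ME-180 cervical cancer cells given 40 pM IL-6 alongside compound; SIE-controlled beta-lactamase reporter measured as 460/530 nm FRET emission ratio; % is scaled to controls: 0 for no effect and ±100 for the full control effect.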 The note with it: ME-180 (cervical carcinoma) SIE beta-lactamase reporter, IL-6 stimulated, 5 h; at 7.69 µM (top of the series) unless noted. The procedure, abridged:
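IL-6/STAT signaling read in ME-180 cells via an SIE beta-lactamase reporter. Stimulus was 40 pM IL-6 (its AC50) for 5 hrs, so both activation and inhibition register.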

Assay [4] deals with Glucocorticoid receptor (Homo sapiens) (UniProt P04150). Description: GR-GFP Redistribution (AID 450;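 active = compounds whose dose series gives a full or clear partial fitted curve of increased nuclear translocation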; also: potency is read from the fitted curve at half-maximal effect). Conditions: U2OS GR-GFP nuclear translocation, laser cytometry, 2 h.
Chain of Glucocorticoid receptor (Homo sapiens) (P04150 whole entry, looked up): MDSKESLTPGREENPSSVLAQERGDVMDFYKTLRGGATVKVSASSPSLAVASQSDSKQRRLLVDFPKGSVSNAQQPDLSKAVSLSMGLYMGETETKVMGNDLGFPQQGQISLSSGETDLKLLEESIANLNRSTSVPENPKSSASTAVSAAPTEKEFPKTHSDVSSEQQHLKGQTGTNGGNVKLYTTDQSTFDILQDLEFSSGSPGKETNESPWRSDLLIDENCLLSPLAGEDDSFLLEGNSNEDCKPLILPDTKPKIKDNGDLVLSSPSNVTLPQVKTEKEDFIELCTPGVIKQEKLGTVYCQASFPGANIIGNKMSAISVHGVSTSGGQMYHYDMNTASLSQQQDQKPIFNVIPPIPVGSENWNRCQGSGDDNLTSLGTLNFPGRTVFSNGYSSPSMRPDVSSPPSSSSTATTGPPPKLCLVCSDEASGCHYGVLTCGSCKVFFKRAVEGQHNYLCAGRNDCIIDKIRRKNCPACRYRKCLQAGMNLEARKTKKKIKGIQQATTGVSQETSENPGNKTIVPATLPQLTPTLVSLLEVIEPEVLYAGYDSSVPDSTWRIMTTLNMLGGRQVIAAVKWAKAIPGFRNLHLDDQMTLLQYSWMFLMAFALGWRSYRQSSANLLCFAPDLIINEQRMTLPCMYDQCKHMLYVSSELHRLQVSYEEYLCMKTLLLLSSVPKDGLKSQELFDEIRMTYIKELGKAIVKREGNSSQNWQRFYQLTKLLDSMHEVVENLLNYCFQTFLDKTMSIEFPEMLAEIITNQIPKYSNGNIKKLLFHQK
Assay [5] shares this target. The experiment in a line: GR-EFC Redistribution (AID 451; calls by dose curve; also: potency is read from the fitted curve at half-maximal effect). The note with it: CHO-K1 GR-EFC translocation, beta-gal luminescence, 2 h. The procedure, abridged:
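Translocation of GR-ED fusion to nuclear EA restores b-gal, read by luminescence after 1 h room-temperature detection. Engineered CHO-K1 biosensor cells, 1,000/well, exposed 2 h at 37 C to titrations up to 46 uM final.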

Assay [6] has as its target Mitogen-activated protein kinase 10 (Mus musculus) (UniProt Q61831). Description: JNK3 AlphaScreen Assay (AID 530).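 Also: kinase came from lysate of stimulated human HepG2 cells; signal reports phosphorylation of biotinylated GST-cJun 1-79 at Ser73 with 10 µM ATP; % is scaled to controls: 0 for no effect and ±100 for the full control effect.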 The note with it: JNK3 lysate, c-Jun phosphorylation; series mostly up to 11.4 µM. The procedure, abridged: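 Compound titrations were preincubated 15 minutes at room temperature with substrate, antibody and pre-activated JNK3-containing HepG2 lysate. Reactions were started with 10 uM ATP and stopped with EDTA-containing bead buffer for AlphaScreen detection.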

The target of assay [7] is 3',5'-cyclic-AMP phosphodiesterase 4B (Homo sapiens) (UniProt Q07343). Description: qHTS Assay for Inhibitors of PDE-IV (AID 607; active = well fitted activation curve with a large enough effect in the main read-out, with a control signal flat, not every such curve was filed as active; also: % of control where 0% means no effect). Conditions: HEK293 ACTOne CNG channel cells, membrane potential fluorescence; series mostly up to 22.9 µM. The procedure, abridged: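 Live HEK293 cells with a modified cyclic nucleotide-gated (CNG) channel report intracellular cAMP via membrane-potential dye fluorescence (ex 535/em 590 nm). Endogenous PDE-IV was targeted. Compounds were tested at up to 22.9 uM final; RO 20-1724 100 uM served as control.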
Chain of 3',5'-cyclic-AMP phosphodiesterase 4B (Homo sapiens) (Q07343 whole entry, looked up): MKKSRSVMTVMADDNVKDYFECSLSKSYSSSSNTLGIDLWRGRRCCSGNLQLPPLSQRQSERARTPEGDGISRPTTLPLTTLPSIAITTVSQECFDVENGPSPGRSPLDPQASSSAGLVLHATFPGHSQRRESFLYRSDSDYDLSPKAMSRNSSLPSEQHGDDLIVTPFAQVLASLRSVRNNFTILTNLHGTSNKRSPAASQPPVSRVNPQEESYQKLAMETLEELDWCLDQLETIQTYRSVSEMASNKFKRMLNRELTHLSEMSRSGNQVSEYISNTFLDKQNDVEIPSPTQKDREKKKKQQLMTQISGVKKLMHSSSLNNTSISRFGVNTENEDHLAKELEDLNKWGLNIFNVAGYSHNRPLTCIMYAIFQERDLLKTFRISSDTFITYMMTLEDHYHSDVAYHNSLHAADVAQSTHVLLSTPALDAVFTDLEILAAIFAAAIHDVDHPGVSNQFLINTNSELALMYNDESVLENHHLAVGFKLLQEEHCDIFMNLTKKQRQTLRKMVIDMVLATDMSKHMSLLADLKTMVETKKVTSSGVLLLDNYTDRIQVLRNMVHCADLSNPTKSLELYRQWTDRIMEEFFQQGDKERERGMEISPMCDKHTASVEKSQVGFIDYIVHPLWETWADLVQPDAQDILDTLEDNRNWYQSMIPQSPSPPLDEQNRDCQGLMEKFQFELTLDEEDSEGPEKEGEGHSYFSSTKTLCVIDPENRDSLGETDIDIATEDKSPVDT

Assay [8] concerns the target Cytochrome P450 2C9 (Homo sapiens) (UniProt P11712). The experiment in a line: qHTS Assay for Inhibitors and Substrates of Cytochrome P450 2C9 (AID 883; active = well fitted curve in the direction sought with a large enough effect; an effect the other way counts as inactive or inconclusive; also: potency is read from the fitted curve at half-maximal effect; nearly all actives have a fitted effect of over 60% in size). Conditions: recombinant CYP2C9, luciferin-H luminescence, 60 min; series mostly up to 11.4 µM. The gist of the method: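 Inhibition of CYP2C9 is scored as loss of luminescence, with 57uM sulphaphenazole defining 100% inhibition. Substrate Luciferin-H is used at 100uM, equal to its KM; enzyme at 10nM in 25mM KPO4, 60 min at 37C with NADPH regeneration.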

Assay [9] deals with Cytochrome P450 3A4 (Homo sapiens) (UniProt P08684). The experiment in a line: qHTS Assay for Activators of Cytochrome P450 3A4 (AID 885; active = well fitted curve in the direction sought with a large enough effect; an effect the other way counts as inactive or inconclusive; also: nearly all actives have a fitted effect of over 65% in size). Conditions: recombinant CYP3A4, Luciferin-PPXE luminescence, 60 min; series mostly up to 11.4 µM. The gist of the method: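 Quantitative HTS format: compounds preincubated with 20nM human CYP3A4 and Luciferin-PPXE substrate at KM, reaction started by NADPH regeneration, stopped after 60 min, luciferase luminescence read 20 min later.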
Chain of Cytochrome P450 3A4 (Homo sapiens) (P08684 whole entry, looked up): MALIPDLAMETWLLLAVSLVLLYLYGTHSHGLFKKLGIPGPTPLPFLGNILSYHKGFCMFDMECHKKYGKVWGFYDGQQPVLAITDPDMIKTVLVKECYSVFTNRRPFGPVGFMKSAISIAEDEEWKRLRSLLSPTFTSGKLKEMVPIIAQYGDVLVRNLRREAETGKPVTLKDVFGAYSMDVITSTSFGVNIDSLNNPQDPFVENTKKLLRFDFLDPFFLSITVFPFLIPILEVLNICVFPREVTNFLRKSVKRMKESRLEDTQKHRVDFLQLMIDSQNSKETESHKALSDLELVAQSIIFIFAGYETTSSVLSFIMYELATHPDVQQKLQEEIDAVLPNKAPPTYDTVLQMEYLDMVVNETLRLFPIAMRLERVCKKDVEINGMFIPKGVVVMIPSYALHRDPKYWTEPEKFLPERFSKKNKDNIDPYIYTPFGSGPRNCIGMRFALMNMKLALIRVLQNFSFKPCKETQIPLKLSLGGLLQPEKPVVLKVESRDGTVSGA

In assay [10] the target is Cytochrome P450 2D6 (Homo sapiens) (UniProt P10635). Description: qHTS Assay for Inhibitors and Substrates of Cytochrome P450 2D6 (AID 891; active = well fitted curve in the direction sought with a large enough effect; an effect the other way counts as inactive or inconclusive; also: potency is read from the fitted curve at half-maximal effect; nearly all actives have a fitted effect of over 60% in size). Conditions: recombinant CYP2D6, luciferin-ME EGE luminescence; series mostly up to 11.4 µM. The procedure, abridged: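 Human CYP2D6 (5 nM) with 30 uM Luciferin-ME EGE (at Km) in 100 mM KPO4, compound preincubated 10 min, then NADPH regeneration system for 60 min at room temperature. Luciferin read by luminescence; normalized to 1.43 uM quinidine.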
Chain of Cytochrome P450 2D6 (Homo sapiens) (P10635 whole entry, looked up): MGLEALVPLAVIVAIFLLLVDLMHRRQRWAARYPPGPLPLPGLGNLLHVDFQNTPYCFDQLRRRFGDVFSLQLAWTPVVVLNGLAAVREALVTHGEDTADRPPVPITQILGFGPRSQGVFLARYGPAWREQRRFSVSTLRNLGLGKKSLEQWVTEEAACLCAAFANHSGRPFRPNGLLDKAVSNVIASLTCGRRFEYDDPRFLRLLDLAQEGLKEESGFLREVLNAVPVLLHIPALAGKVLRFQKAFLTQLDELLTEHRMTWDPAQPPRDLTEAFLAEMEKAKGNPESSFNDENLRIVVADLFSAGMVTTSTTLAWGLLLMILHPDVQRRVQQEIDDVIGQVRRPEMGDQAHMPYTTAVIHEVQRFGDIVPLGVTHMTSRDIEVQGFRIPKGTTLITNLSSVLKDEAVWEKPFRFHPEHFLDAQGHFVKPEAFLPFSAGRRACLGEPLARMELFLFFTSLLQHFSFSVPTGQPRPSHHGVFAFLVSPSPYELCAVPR

Each structure is given as a SMILES string. Unmarked numbers belong to inactive results. Inconclusive results are not listed. Calls of active or inactive are those of the source. Unless noted, calls follow the shape of the dose curve; as a rule, active = well fitted curve in either direction with a large enough effect (not every such curve was filed as active); inconclusive = small, poorly fitted or top-dose-only effect, or another doubt; inactive = flat fitted curve, though single readings scatter.

Chain of Lysosomal acid glucosylceramidase (Homo sapiens) (P04062 whole entry, looked up): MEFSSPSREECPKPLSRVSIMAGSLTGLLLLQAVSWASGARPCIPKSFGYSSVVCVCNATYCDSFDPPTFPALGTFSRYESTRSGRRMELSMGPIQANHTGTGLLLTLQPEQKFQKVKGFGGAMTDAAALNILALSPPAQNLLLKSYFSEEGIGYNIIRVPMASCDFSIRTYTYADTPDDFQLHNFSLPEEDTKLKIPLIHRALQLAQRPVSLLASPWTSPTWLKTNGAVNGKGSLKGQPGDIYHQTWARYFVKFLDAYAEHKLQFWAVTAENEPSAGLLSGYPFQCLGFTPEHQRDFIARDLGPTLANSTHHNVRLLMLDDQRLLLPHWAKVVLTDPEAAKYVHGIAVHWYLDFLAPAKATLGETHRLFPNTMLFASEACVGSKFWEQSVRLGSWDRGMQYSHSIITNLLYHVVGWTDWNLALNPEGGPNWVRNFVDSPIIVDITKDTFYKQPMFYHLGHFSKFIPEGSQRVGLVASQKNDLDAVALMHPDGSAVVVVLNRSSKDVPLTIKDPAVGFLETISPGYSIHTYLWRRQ
Chain of Cytochrome P450 2C9 (Homo sapiens) (P11712 whole entry, looked up): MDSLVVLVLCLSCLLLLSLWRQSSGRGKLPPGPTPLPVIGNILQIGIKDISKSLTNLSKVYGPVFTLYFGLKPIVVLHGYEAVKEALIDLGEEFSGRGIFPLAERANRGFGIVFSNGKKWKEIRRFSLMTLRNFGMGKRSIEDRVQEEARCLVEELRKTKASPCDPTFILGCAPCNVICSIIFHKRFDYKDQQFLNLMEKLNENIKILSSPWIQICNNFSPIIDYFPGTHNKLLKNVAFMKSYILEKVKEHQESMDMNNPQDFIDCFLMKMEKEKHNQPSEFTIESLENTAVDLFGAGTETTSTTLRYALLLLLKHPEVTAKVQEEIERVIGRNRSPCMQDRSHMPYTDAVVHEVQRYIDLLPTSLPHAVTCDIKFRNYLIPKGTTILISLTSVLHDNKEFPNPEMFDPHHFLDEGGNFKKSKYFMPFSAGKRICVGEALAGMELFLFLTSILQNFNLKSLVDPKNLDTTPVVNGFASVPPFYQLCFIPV

Regarding `O=C(c1[nH]o[n+](=O)c1C(=O)c1csc2ccccc12)c1csc2ccccc12`, the Potency is over 11.4 µM in [1], over 46 µM in assay [4], over 9.22 µM in [5] and 1.58 µM (active) in assay [8]. For the same compound, the activity change, negative = inhibition in [2] is 3.39%. In addition, the activity, negative = inhibition in assay [3] was -7.78%. The Potency entry in assay [6], in assay [7] and in assay [9] was “inactive” throughout.

Regarding `N=C(N)SC(c1ccccc1)c1ccccc1`, the Potency was over 11.4 µM in assay [1], over 46 µM in [4] and over 9.22 µM in assay [5]. Moreover, the activity change, negative = inhibition in [2] is 6.69%. Besides, the activity, negative = inhibition in assay [3] was 0.795%. Moreover, the Potency entry in assay [6] and in assay [7] was “inactive” throughout.

For the compound `c1ccc(CN2CC[C@@H](CNc3ncnc4ccccc34)C2)cc1`, the Potency in assay [1] is over 11.4 µM; in assay [4] it was over 46 µM; in [5], over 9.22 µM; in [10] it was 0.794 µM (active). For the same compound, in [2], the activity change, negative = inhibition was 3.93%. Further, the activity, negative = inhibition in [3] is 8.92%. Besides, the Potency entry in assay [6] and in assay [7] was “inactive” in each case.

Take `O=C1C[C@H]2OCC=C3CN4CC[C@@]5(C(=O)O)[C@H](N1)[C@H]2[C@H]3C[C@H]45`: the Potency in assay [1] was over 11.4 µM; in assay [4], over 46 µM; in [5], over 9.22 µM. Besides, in assay [2], the activity change, negative = inhibition was 1.86%. Besides, in assay [3], the activity, negative = inhibition is -5.3%. The Potency result in [6] and in assay [7] was “inactive” in each case.

As for `NC(Cc1ccccc1)(C(=O)O)C(=O)O`, the Potency was over 11.4 µM in assay [1], over 46 µM in assay [4] and over 9.22 µM in assay [5]. Also, the activity change, negative = inhibition in assay [2] is 4.48%. Also, the activity, negative = inhibition in assay [3] was -6.13%. In addition, the Potency result in assay [6] and in [7] was “inactive” throughout.

For the compound `O=C(O)c1cc(-c2ccc(-c3ccccc3)cc2)nc2cc3ccccc3cc12`, the Potency was over 11.4 µM in [1], over 46 µM in [4] and over 9.22 µM in [5]. Moreover, the activity change, negative = inhibition in assay [2] was -7.09%. Moreover, in assay [3], the activity, negative = inhibition was -0.262%. The Potency entry in [6] and in assay [7] was “inactive” throughout.

On to `CC(=O)Nc1ccc2c(c1)/C(=C/c1ccc([N+](C)(C)C)cc1)c1ccccc1-2`, for which the Potency in [1] is 9.02 µM (active); in assay [4], over 46 µM; in assay [5], over 9.22 µM. For the same compound, the activity change, negative = inhibition in [2] was -9.13%. Also, in assay [3], the activity, negative = inhibition is 4.17%. The Potency result in assay [6] and in [7] was “inactive” each time.

`COc1ccc(CC[N@+]2(C)COc3cc4oc(=O)cc(C)c4cc3C2)cc1OC`: the results for the Potency in assay [1], in [4] and in [5] were 11 µM, over 46 µM and over 9.22 µM, respectively. For the same compound, the activity change, negative = inhibition in [2] is 10.2%. Besides, in assay [3], the activity, negative = inhibition was 5.96%. In addition, the Potency result in assay [7] was “inactive”.

Turning to `Oc1cc(O)c2c(c1)O[C@H](c1ccc(O)c(O)c1)[C@@H](O)[C@@H]2c1c(O)cc(O)c2c1O[C@@H](c1ccc(O)c(O)c1)[C@H](O)C2`, the figures for the Potency in assay [1], in assay [4] and in assay [5] were over 11.4 µM, over 46 µM and over 9.22 µM, respectively. For the same compound, the activity change, negative = inhibition in [2] is 16.5%. Further, in [3], the activity, negative = inhibition was -2.56%. Besides, the Potency entry in assay [6] and in assay [7] was “inactive” in each case.
